Results taken from PubChem BioAssay (Tox21).
Records with an inconclusive call do not appear. The source holds several records for some structures; these can differ, active in one and inactive in another. The source made the active and inactive calls. Unless noted, the call rests on the fitted dose curve; in most records, active means well fitted curve in the direction sought with a large enough effect in the repeat runs; inconclusive means weak or mixed curves; inactive means no such curve, though single readings can be large; an effect the other way counts as inactive or inconclusive.

Key:
[1] = qHTS assay to identify small molecule agonists of the peroxisome proliferator-activated receptor delta (PPARd) signaling pathway - cell viability counter screen (AID 743211); further: nearly all actives have a fitted effect of over 55% in size; further: potency means the concentration at half of the fitted maximal effect
In short: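 PPARd-bla HEK293H cells (3000/well) were pre-incubated 5 h at 37 C, then exposed to compound for 17 h at 37 C. After 2 h with LiveBLAzer substrate, CellTiter-Glo was added to the same wells; luminescence read after 30 min at room temperature.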

[2] = target: Peroxisome proliferator-activated receptor delta (Homo sapiens) (UniProt Q03181); assay: qHTS assay to identify small molecule agonists of the peroxisome proliferator-activated receptor delta (PPARd) signaling pathway (AID 743212; calls by dose curve;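 further: HEK293H cells with PPARd UAS beta-lactamase reporter GeneBLAzer system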)
Chain of Peroxisome proliferator-activated receptor delta (Homo sapiens) (Q03181 whole entry, looked up): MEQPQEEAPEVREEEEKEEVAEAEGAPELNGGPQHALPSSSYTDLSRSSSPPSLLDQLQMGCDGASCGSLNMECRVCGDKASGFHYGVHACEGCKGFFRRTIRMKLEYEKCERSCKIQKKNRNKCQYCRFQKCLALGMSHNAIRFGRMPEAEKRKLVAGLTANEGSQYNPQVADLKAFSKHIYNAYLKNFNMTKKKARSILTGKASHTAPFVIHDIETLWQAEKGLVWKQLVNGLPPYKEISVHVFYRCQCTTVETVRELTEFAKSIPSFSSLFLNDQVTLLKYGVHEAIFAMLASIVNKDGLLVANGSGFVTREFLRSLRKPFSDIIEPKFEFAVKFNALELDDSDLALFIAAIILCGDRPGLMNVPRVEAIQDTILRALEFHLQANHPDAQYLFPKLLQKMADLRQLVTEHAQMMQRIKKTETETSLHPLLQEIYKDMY
In short: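 Beta-lactamase reporter read by fluorescence (LiveBLAzer B/G FRET, 2 h, room temperature). Test agents, in DMSO, incubated at 37 C with PPARd-bla HEK293H cells.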

[3] = qHTS assay to identify small molecule antagonists of the peroxisome proliferator-activated receptor delta (PPARd) signaling pathway - cell viability counter screen (AID 743213); further: nearly all actives have a fitted effect of over 50% in size; further: potency means the concentration at half of the fitted maximal effect
In short: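 HEK293H cells with the PPARd UAS-bla reporter, co-treated 17 h at 37 C with compounds and L165041 (300 nM final), were lysed with CellTiter-Glo. Luminescence indicated viable cell content.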

[4] = target: Peroxisome proliferator-activated receptor delta (Homo sapiens) (UniProt Q03181); assay: qHTS assay to identify small molecule antagonists of the peroxisome proliferator-activated receptor delta (PPARd) signaling pathway (AID 743215; active means well fitted inhibition curve with a large enough effect in the signal ratio in the repeat runs, not every such curve was filed as active; the % refers to the signal ratio;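 further: cells stimulated with agonist L165041 at 300 nM final during compound exposure; series mostly up to about 62 µM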)
In short: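 Screen format: qHTS, antagonist mode. HEK293H PPARd-bla cells received compound and 300 nM L165041 (final), 17 h, 37 C. Beta-lactamase detected via FRET substrate fluorescence, 2 h, room temperature.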

[5] = qHTS assay to identify small molecule agonists of the farnesoid-X-receptor (FXR) signaling pathway - cell viability counter screen (AID 743218); further: nearly all actives have a fitted effect of over 45% in size; further: potency means the concentration at half of the fitted maximal effect
In short: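 Same-well cytotoxicity check on FXR-UAS-bla HEK 293T cells: 5 h attachment, 16 h compound at 37 C, CellTiter-Glo luminescence read at room temperature after 30 min.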

[6] = target: Bile acid receptor (Homo sapiens) (UniProt Q96RI1); assay: qHTS assay to identify small molecule agonists of the farnesoid-X-receptor (FXR) signaling pathway (AID 743220; active means well fitted activation curve with a large enough effect in the signal ratio in the repeat runs, not every such curve was filed as active; the % refers to the signal ratio)
Chain of Bile acid receptor (Homo sapiens) (Q96RI1 whole entry, looked up): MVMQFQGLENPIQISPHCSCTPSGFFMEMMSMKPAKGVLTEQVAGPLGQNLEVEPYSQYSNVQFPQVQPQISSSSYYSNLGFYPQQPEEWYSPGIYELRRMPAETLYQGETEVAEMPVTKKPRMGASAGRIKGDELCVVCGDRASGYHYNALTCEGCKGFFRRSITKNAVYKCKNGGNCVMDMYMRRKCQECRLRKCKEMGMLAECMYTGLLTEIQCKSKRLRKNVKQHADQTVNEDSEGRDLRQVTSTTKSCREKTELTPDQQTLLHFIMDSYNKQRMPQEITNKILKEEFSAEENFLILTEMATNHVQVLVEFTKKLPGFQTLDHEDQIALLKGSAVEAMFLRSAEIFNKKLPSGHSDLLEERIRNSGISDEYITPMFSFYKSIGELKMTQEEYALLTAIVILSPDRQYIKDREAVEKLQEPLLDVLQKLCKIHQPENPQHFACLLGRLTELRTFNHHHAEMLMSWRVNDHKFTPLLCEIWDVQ
In short: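 FXR-UAS-bla HEK 293T cells carrying a UAS-driven beta-lactamase reporter were plated for 5 h at 37C/5% CO2, then exposed to DMSO-dissolved Tox21 10K compounds for 16 h at 37C. A LiveBLAzer B/G FRET substrate was loaded for 2 h at room temperature before fluorescence reading.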

[7] = qHTS assay to identify small molecule antagonists of the farnesoid-X-receptor (FXR) signaling pathway - cell viability counter screen (AID 743221; active means well fitted cell-killing curve with a large enough effect in the repeat runs, not every such curve was filed as active; further: nearly all actives have a fitted effect of over 50% in size; further: potency means the concentration at half of the fitted maximal effect)
In short: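 GeneBLAzer FXR-UAS-bla HEK 293T cells, compound plus chenodeoxycholic acid (50 uM final), 16 h at 37 C. CellTiter-Glo added to the same wells after the beta-lactamase read; luminescence read after 30 min at room temperature as viability.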

[8] = target: Vitamin D3 receptor (Homo sapiens) (UniProt P11473); assay: qHTS assay to identify small molecule agonists of the vitamin D receptor (VDR) signaling pathway (AID 743222; calls by dose curve)
Chain of Vitamin D3 receptor (Homo sapiens) (P11473 whole entry, looked up): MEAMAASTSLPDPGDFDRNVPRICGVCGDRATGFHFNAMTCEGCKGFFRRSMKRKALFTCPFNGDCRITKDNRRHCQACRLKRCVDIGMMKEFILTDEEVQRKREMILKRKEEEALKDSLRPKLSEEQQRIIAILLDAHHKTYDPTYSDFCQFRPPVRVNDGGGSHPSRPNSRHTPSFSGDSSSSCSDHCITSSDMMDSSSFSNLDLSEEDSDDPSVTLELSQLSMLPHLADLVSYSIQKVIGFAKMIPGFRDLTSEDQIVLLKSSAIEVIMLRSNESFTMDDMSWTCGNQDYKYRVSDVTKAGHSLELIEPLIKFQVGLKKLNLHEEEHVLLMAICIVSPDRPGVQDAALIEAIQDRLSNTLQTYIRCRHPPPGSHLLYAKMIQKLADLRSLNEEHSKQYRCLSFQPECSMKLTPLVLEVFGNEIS
In short: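 Using LiveBLAzer B/G FRET detection, agonism was scored in VDR-bla cells exposed overnight (16 h, 37C) to DMSO-dissolved compounds; substrate incubation was 2 h at room temperature.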

[9] = target: Vitamin D3 receptor (Homo sapiens) (UniProt P11473); assay: qHTS assay to identify small molecule antagonists of the vitamin D receptor (VDR) signaling pathway (AID 743223; active means well fitted inhibition curve with a large enough effect in the signal ratio in the repeat runs, not every such curve was filed as active; the % refers to the signal ratio)
In short: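 VDR-bla cells were treated with compound plus 3 nM final 1alpha,25-dihydroxyvitamin D3 for 16 h at 37C. Beta-lactamase reporter read by B/G FRET substrate fluorescence after 2 h at room temperature. qHTS format.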

[10] = qHTS assay to identify small molecule agonists of the vitamin D receptor (VDR) signaling pathway - cell viability counter screen (AID 743224); further: nearly all actives have a fitted effect of over 50% in size; further: potency means the concentration at half of the fitted maximal effect
In short: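 Counter screen for cytotoxicity: VDR-bla cells at 2,000 cells/well, 16 h compound exposure, then CellTiter-Glo luminescence after the beta-lactamase measurement.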

[11] = qHTS assay to identify small molecule antagonists of the vitamin D receptor (VDR) signaling pathway - cell viability counter screen (AID 743225); further: nearly all actives have a fitted effect of over 50% in size; further: potency means the concentration at half of the fitted maximal effect
In short: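 VDR-UAS-bla HEK 293T cells were plated and incubated 4 h at 37C, then dosed with compound plus 3 nM (final) 1-alpha,25-dihydroxyvitamin D3 for 16 h. After the 2 h beta-lactamase read, viability in the same wells was read as CellTiter-Glo luminescence after 30 min at room temperature.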

[12] = qHTS assay to identify small molecule agonists of the NFkB signaling pathway - cell viability counter screen (AID 1159515; calls by dose curve; further: nearly all actives have a fitted effect of over 55% in size; further: potency means the concentration at half of the fitted maximal effect)
In short: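 Counter screen run alongside the NFkB-bla agonist assay: ME-180 reporter cells exposed to compounds for 5 hr, then lysed with CellTiter-Glo in the same wells. Luminescence, read after 30 min, reflects viable cells.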

[13] = qHTS assay to identify small molecule agonists of the endoplasmic reticulum stress response signaling pathway (AID 1159516; active means well fitted activation curve with a large enough effect in the signal ratio in the repeat runs, not every such curve was filed as active; the % refers to the signal ratio)
In short: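 For this screen, HeLa cells stably carrying beta-lactamase under the ER stress response element received test compounds, positive controls or DMSO for 5 hr at 37 C; B/G FRET substrate was then added and dual-wavelength emission recorded.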

[14] = qHTS assay to identify small molecule agonists of the endoplasmic reticulum stress response signaling pathway - cell viability counter screen (AID 1159517; calls by dose curve; further: nearly all actives have a fitted effect of over 50% in size; further: potency means the concentration at half of the fitted maximal effect)
In short: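 Cytotoxicity of test compounds toward ESRE-bla HeLa cells was assessed after 5 hr exposure. The luminescent CellTiter-Glo signal was measured 30 min after reagent addition.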

[15] = qHTS assay to identify small molecule antagonists of the retinoid-related orphan receptor gamma (ROR-gamma) signaling pathway - cell viability counter screen (AID 1159520); further: nearly all actives have a fitted effect of over 50% in size; further: potency means the concentration at half of the fitted maximal effect
In short: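 Tet-on ROR gamma CHO cells (1,000/well) were plated 4 hr, given compounds in DMSO for 2 hr at 37 C, then induced with 1 uM final doxycycline for 16 hr. Viability was read as ATP by CellTiter-Glo luminescence after 30 min.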

[16] = target: Nuclear receptor ROR-gamma (Homo sapiens) (UniProt P51449); assay: qHTS assay to identify small molecule antagonists of the retinoid-related orphan receptor gamma (ROR-gamma) signaling pathway (AID 1159521; further: nearly all actives have a fitted effect of over 50% in size; further: potency means the concentration at half of the fitted maximal effect)
In short: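 Tet-on ROR-gamma CHO cells with ROR response element-luciferase reporter; compounds added 2 hr before 1 uM doxycycline induction, then 16 hr at 37 C. Antagonism scored as decreased ONE-Glo luminescence.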

[17] = qHTS assay to identify small molecule agonists of the AP-1 signaling pathway - cell viability counter screen (AID 1159525; calls by dose curve; further: nearly all actives have a fitted effect of over 55% in size; further: potency means the concentration at half of the fitted maximal effect)
In short: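 Each titration point was normalised to DMSO and tetra n-octyl ammonium bromide controls. The read was Cell Titer Glo luminescence after 30 min at RT, following 5 h compound exposure of ME-180 AP-1-bla cells at 37 °C.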

[18] = qHTS assay to identify small molecule agonists of the AP-1 signaling pathway (AID 1159526; calls by dose curve)
[19] = target: Retinoic acid receptor RXR-alpha (Homo sapiens) (UniProt P19793); assay: qHTS assay to identify small molecule agonists of the RXR signaling pathway (AID 1159527; calls by dose curve; further: nearly all actives have a fitted effect of over 35% in size)
Chain of Retinoic acid receptor RXR-alpha (Homo sapiens) (P19793 whole entry, looked up): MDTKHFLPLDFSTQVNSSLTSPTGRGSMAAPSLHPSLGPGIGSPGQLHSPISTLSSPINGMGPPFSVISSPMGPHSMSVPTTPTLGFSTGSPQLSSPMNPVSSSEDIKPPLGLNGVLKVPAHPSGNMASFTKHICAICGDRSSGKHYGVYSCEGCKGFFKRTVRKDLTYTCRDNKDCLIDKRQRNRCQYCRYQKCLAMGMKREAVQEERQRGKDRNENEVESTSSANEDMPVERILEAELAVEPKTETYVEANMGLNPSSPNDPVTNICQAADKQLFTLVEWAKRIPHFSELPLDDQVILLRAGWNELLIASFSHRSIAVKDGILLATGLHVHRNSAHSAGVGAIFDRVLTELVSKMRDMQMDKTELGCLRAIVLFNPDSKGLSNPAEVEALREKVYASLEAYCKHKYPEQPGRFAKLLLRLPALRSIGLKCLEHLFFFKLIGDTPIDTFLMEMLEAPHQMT
In short: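 GeneBLAzer RXR-alpha-UAS-bla HEK 293T cells in 2% charcoal-stripped FBS medium were exposed to compounds for 16 hr at 37 C in agonist mode. Beta-lactamase reporter read as 460/530 nm FRET ratio after 2 hr substrate loading.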

[20] = target: Bile acid receptor (Homo sapiens) (UniProt Q96RI1); assay: qHTS assay to identify small molecule antagonists of the farnesoid-X-receptor (FXR) signaling pathway (AID 743217; active means well fitted inhibition curve with a large enough effect in the signal ratio in the repeat runs, not every such curve was filed as active; the % refers to the signal ratio)
In short: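 Quantitative HTS, beta-lactamase reporter format: FXR-UAS-bla HEK 293T cells co-treated 16 h at 37 °C with compounds and 50 uM final chenodeoxycholic acid, then read by B/G FRET fluorescence.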

Measured: Potency

c1ccc2sc(SNC3CCCCC3)nc2c1
not listed: [18] | [19] | [20]
inactive: all other assays above

COc1cc(C[C@@H](C)N)c(OC)cc1Br
inactive: [10] | [12] | [13] | [14] | [15] | [16] | [17] | [18] | [19]
active: [1] 62.8 µM | [5] 31.5 µM

CN1CC[C@]23c4c5ccc(O)c4O[C@H]2[C@@H](O)C=C[C@H]3[C@H]1C5
not listed: [2] | [4] | [6] | [11] | [20]
inactive: all other assays above

CC(C)(C)CC(C)(C)c1ccc(O)cc1
inactive: [4] | [6] | [8] | [13]
54.8 µM (active) and inactive: [5]
active: [1] 34.7 µM | [3] 27.5 µM | [7] 49 µM | [11] 17.4 µM | [12] 21.9 µM | [14] 21.9 µM | [15] 27.3 µM | [17] 17.4 µM
15.5 µM (active) and inactive: [10]
54.5 µM (active) and inactive: [16]

CCNC(=O)NC(=O)/C(C#N)=N/OC
not listed: [2] | [9] | [19]
inactive: all other assays above
